# From PubChem BioAssay
# Sampled rows, rich in hits. Any-hit rate of the full collection: about 2.8%.
# D3 antag – blocks the human D3 dopamine receptor. 360,000 tested, 2.5% active. max response, negative = inhibition, %. D3R cells, DiscoveRx beta-arrestin luminescence, antagonist mode; stronger effect = lower value; in the data active = max response below about -50%; inconclusive = no clear call, values can overlap the other calls; note: % is set by controls: 0 for no effect and ±100 for the full control effect
# Target sequence (P35462 whole entry, looked up): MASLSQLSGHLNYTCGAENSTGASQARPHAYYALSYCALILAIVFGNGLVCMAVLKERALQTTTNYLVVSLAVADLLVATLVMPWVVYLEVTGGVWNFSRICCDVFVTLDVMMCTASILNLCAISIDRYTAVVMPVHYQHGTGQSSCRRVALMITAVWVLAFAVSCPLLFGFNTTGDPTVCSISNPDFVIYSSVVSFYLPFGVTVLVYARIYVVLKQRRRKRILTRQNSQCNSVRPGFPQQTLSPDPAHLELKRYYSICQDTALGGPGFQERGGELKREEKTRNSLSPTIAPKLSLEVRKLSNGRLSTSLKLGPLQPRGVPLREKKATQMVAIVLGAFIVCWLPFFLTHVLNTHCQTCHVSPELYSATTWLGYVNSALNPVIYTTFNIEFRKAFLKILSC
#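 Cells plated overnight at 1500 cells/well, then exposed to library compounds with dopamine controls for 90 minutes at 37 degrees C. DiscoveRx reagent added for 30–60 minutes at room temperature; luminescence read, quantitative HTS format.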
# D3 ag – agonists of human D3 dopamine receptor | P35462 | D3R DiscoveRx beta-arrestin cells, luminescence, 90 min | max activation, % | 410,000 tested, 0.58% active | AID 652048; in the data active = max activation above about 30%; note: 0% is about no effect
#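 Agonist mode: compounds and dopamine controls were applied to plated cells for 90 min at 37 degrees C after an overnight attachment at 1500 cells/well. Luminescent read-out followed 30 - 60 minutes at room temperature with DiscoveRx detection reagent.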
# PTHR1 agonist – activates the human parathyroid hormone receptor PTHR1; AID 743266; HEK293 GP2 PTHR1 cells, GloSensor cAMP luminescence, 1 h; Q03431; 410,000 tested, 0.075% active; Potency, µM (highest dose often 115 µM), inactives show at the top dose activation, most hits filed as activators; note: potency is the fitted concentration of half-maximal effect; nearly all actives have a fitted effect of over 55% in size
#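 HEK-293-derived GP2 cells expressing PTHR1 and a GloSensor cAMP reporter, 3,000/well, plated overnight, given luciferin plus IBMX (each 0.5 mM as added) for 1 h at 37 °C, then compound for 1 h at 37 °C. Luminescence was read after 15 min at room temperature.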
# MBNL1 CUG block – blocks human MBNL1 binding to CUG repeat RNA | 280,000 tested, 0.036% active | Potency, µM (doses to about 57.5 µM), for the others: at the highest dose activity change, negative = inhibition, hits mostly inhibitors | TR-FRET MBNL1-His/biotin-(CUG)12 binding, 665/545 ratio | AID 2675 | Q9NR56; active = well fitted inhibition curve with a large enough effect in the signal ratio, with a control signal flat, not every such curve was filed as active; inconclusive = small, poorly fitted or top-dose-only effect, or effect the other way, or a change in a side signal; inactive = no such curve, though single readings can be large or run the other way; the % refers to the signal ratio; note: potency is the fitted concentration of half-maximal effect; % is set by controls: 0 for no effect and ±100 for the full control effect
#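 Ratiometric TR-FRET (665 over 545 nm, excitation 340 nm) tracks disruption of MBNL1-His/biotin-(CUG)12 complex after 60 min at room temperature, with compounds at 92 nM to 58 uM final.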
# Integrin act MD – activates integrin-mediated alleviation for muscular dystrophy; AID 624291; 350,000 tested, 0.064% active; Potency, µM (top dose mostly 38.3 µM), for inactives: at the highest dose activation, hits mostly activators; alpha7betagal myoblasts, beta-gal FDG fluorescence, 48 h;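 note: potency is the fitted concentration of half-maximal effect; 100% = response of the positive control SU9516; nearly all actives have a fitted effect of over 60% in size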
#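 Alpha7betagal+/- myoblasts (passage 13) were plated 16-24 hr, then exposed to compounds (1:260 dilution of DMSO stock) for 48 hours at 37C. After MPER lysis, β-galactosidase reporter activity was read as FDG fluorescence (ex 480/em 540) after 30 minutes.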
# CBFb RUNX1 block – inhibitors of human CBF-beta and RUNX1 interaction; Q01196+Q13951; AlphaScreen CBFb-His/RUNX1-biotin binding, biochemical; Potency, µM (top dose mostly 59.8 µM), inactives show at the highest dose activity, negative = inhibition, hits mostly inhibitors; 230,000 tested, under 10 active; AID 1477; note: % of control where 0% means no effect
#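 CBFb-His/RUNX1-biotin, 30 nM each, preincubated 20 min RT; compound 15 min RT; Ni + streptavidin beads 50 ng each, 90 min RT; AlphaScreen read.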
# * hit, by the source's call; i = inactive; u = inconclusive; x = not tested or not shown; [ ] = remark or other dose. Unless noted, calls come from the whole dose curve; as a rule, active = well fitted curve in the direction sought with a large enough effect; inconclusive = small, poorly fitted or top-dose-only effect, or another doubt; inactive = no such curve, though single readings can be large; an effect the other way counts as inactive or inconclusive.
SMILES,D3 antag,D3 ag,PTHR1 agonist,MBNL1 CUG block,Integrin act MD,CBFb RUNX1 block
Cc1ccc(C(=O)NCCN2C3=NC[C@@H](Cc4ccccc4)N3C[C@H]2Cc2ccc(O)cc2)cc1Br,-58*,-15,-1%,-15%,-45%,3%
Brc1ccc(-c2csc(N/N=C/c3ccco3)n2)cc1,36,30*,i,4%,12%,-6%
COc1cc(CN2CCc3ccc(NC(=O)CCc4ccccc4OC)cc3C2)ccc1O,-62*,-14,i,2%,-3%,x
COc1cc(C(CCN2CCOCC2)c2c(OC)cc(OC)c3c2OC(=O)CC3c2ccc(N(C)C)cc2)cc(OC)c1OC (stereo not drawn),-6,-34,i,16%,33%,u
COc1ccccc1N=Nc1ccc(O)c2ncccc12,-90*,-17,-25%,u,-9%,x
COc1ccccc1CNCCS(=O)(=O)NCc1ccccc1OC,u,-16,-12%,x,9%,x
CC(C)NCCCCOc1ccc(Br)cc1Cl,-71*,-2,i,-10%,-66%,1%
CCc1nc2ccccc2c(C(=O)OCC(=O)Nc2ccc(S(=O)(=O)N3CCOCC3)cc2)c1C,14,1,-93%,-11%,-48%,-6%
c1ccc(COc2ncnc3c2ncn3CCCN2CCN(Cc3cccc4ccccc34)CC2)cc1,-67*,-5,-29%,x,-64%,x
CCN(CC)S(=O)(=O)c1cccc(-c2n[nH]c(=S)n2/N=C/c2ccc(Br)cc2)c1,-54*,-5,i,-4%,7%,-3%
CC1CCN(C(c2ccccc2)c2nnnn2C(C)(C)C)CC1 (stereo not drawn),-5,-2,-2%,-14%,-21%,-5%
OC(CCCN1CCCCC1)(c1ccccc1)c1ccccc1,-101*,-98,-10%,-19%,x,8%
Nc1ccccc1Sc1c[nH]c2ccccc12,-1,-1,-9%,-1%,3%,x
CC1(C(=O)Nc2ccc3c(c2)OCCO3)CSCC(=O)N1CCCN1CCOCC1 (stereo not drawn),-12,1,i,x,x,x
O=C1C2CCCN2C(=O)N1CCCCN1CCN(CCO)CC1 (stereo not drawn),-2,1,-11%,-5%,8%,-11%
CCn1cc(CN2CCC(C(=O)Nc3ccc(Oc4ccccc4F)cc3)CC2)c(C)n1,u,-12,-38%,0%,-53%,x
CCC(=O)Nc1sc2c(c1C(=O)Nc1ccccc1C)CCC(C)C2 (stereo not drawn),x,0,i,x,x,x
CCCC[C@@H]1C[C@H]1C(NC(=O)c1ccco1)c1ccc(Cl)cc1 (stereo partly drawn),x,x,x,x,x,30%
CCOc1ccc(CNC(=O)c2ccc3c(c2)N(CC)CCS3)cc1,-67*,-13,-28%,7%,-8%,x
S=c1[nH]nc(COc2ccc3ccccc3c2)o1,-62*,0,-24%[57.5 µM],-7%,-14%,9%
Cc1ccc2c(c1)c1c(c(=O)n(-c3ccccc3C)c(=O)n1Cc1cccc(F)c1)n2C,x,-3,-23%,x,x,x
COc1ccc(C[C@H]2CN3C(=NC[C@@H]3Cc3ccc(O)cc3)N2CCNC(=O)c2ccc(C)c(Br)c2)cc1,-98*,-67,i,-8%,-40%,-7%
COc1ccc(OCCN2CCC(C(=O)NC(c3ccsc3)c3ccccc3C)CC2)cc1 (stereo not drawn),-12,-10,-51%,x,x,x
COc1ccc(CN(C)CCc2ccccn2)cc1OC,-76*,-4,i,-20%,-12%,9%
CC1CCC(C(C)C)C(OC(=O)Cn2c(-c3ccc(F)cc3)[n+](C)c3ccccc32)C1 (stereo not drawn),-72*,-14,-53%,u,-57%,6%
SMILES,D3 antag,D3 ag,PTHR1 agonist,MBNL1 CUG block,Integrin act MD,CBFb RUNX1 block
CC(=O)n1cc([C@H]2C=C(C(=O)N3CCN(Cc4ccccc4)CC3)O[C@@H](OCCCCO)C2)c2ccccc21,0,11,i,u,0%,14%
CN1CCN(C(=O)c2ccc3ccccc3c2)CC1,-83*,-61,i,8%,1%,-3%
Nc1cccc(N=[N+]([O-])c2cccc(N)c2)c1,2,-4,-16%,x,17%,x
COC(=O)C(F)(Sc1c(C)n(C)n(-c2ccccc2)c1=O)C(F)(F)F (stereo not drawn),-60*,-1,i,-6%,-12%,4%
O=S(=O)(NCC(c1cccs1)N1CCc2ccccc2C1)c1ccccc1 (stereo not drawn),-16,1,-13%,x,u,x
CC1=C(C(=O)N(C(C)C)C(C)C)CC(CC(=O)NCc2ccco2)C(=O)N1Cc1ccccc1 (stereo not drawn),-4,-8,i,x,x,x
O=C(CCN1CCN(Cc2ccccc2)CC1)Nc1ccccc1Cl,-21,-10,i,-13%,-2%,1%
CCOCCCNC(=O)c1ccc(C2SCC(=O)N2Cc2ccccc2)cc1 (stereo not drawn),19,-1,-23%,3%,-1%,x
CCC(=O)Nc1ccc(N2CCN(Cc3ccccc3F)CC2)cc1,u,-3,i,4%,-5%,1%
CCC(CC)c1nnc(NC(=O)Oc2ccccc2)s1,-69*,-3,-6%,-4%,28%,-1%
Clc1ccc2nc(-c3ccco3)c(Cc3ccsc3)n2c1,-53*,-11,-6%,x,x,x
O=C(NNC(=S)NC1CCCCC1)c1sc2ccccc2c1Cl,-64*,-10,-43%,7%,37%,-12%
COc1cc(/C=C/C(=O)c2ccc(NS(=O)(=O)c3ccc(C)cc3)cc2)cc(OC)c1O,-18,-7,-30%,-2%,-54%,-7%
CCN(CC)S(=O)(=O)c1cc([N+](=O)[O-])ccc1NNC(=O)Nc1ccccc1OC,-86*,-5,i,u,-4%,-12%
Cc1ccc(N2CCN(CCc3nc4cc(NS(C)(=O)=O)ccc4n3C)CC2)cc1,0,-6,-20%[57.5 µM],4%,-24%,0%
CSc1ccc(CN2CCC(C)(Oc3ccccc3C)C2)cc1 (stereo not drawn),u,-10,-30%,x,x,x
Cc1cccnc1C(NC(=O)C1CCN(CCCOc2ccc(F)cc2)CC1)c1ccccc1 (stereo not drawn),-84*,-25,-22%,x,x,x
CC1CCC2C(=O)N(c3ccc(C(=O)Oc4cccc5cccnc45)cc3)C(=O)C2C1 (stereo not drawn),-68*,-30,i,20%,-36%,-4%
CC(C)OC(=O)c1ccc(NCc2cc(O)ccc2O)cc1,u,-3,-29%,x,-50%,x
Cc1sc2nc(SCc3ccc(C(=O)O)cc3)n(Cc3ccco3)c(=O)c2c1C,146,84*,-11%,-1%,-50%,-12%
N#Cc1cc2c(nc1SCc1ccccc1)CCCCC2,5,0,-6%,-4%,-17%,4%
O=[N+]([O-])c1cccc(CN2CCN(c3cccc4[nH]ccc34)CC2)c1,-97*,-6,-23%,u,-6%,x
